Measurements taken from PubChem BioAssay.
A number with no mark means an inactive call. The source made the active and inactive calls. Rule as the data show it: active = inhibition above about 33%; inactive = the rest.

Assay: VP16 transactivation reporter inhibitors, counter-screen for LRH-1 inverse agonist project, cell-based, luminescence, high throughput (AID 651615)
Details: Gal4-VP16 luciferase reporter cells, at 3.6 µM, active compounds read high

Structure (SMILES) | inhibition
O=C(Cn1ncc2c([nH]c3ccccc32)c1=O)Nc1ccc(CN2CCCCC2)cc1 | -4.27%
Cc1nc2ccccc2n1/N=C/c1ccc([N+](=O)[O-])s1 | 29.6%
CCCCCCCCN1C(=O)[C@H](CC(=O)NCC23CC4CC(CC(C4)C2)C3)C[C@@]2(C(=O)OCC)CCCC=C12 | 14.6%
O=C(c1ccc(=O)n(Cc2ccccc2)n1)N1CCN(C/C=C/c2ccccc2)CC1 | 5.07%
O=C(NCC1CCCO1)c1ccc(NC(=O)c2cccc([N+](=O)[O-])c2)cc1 (stereo not given) | -2.03%
COc1cc2cc(C(=O)NC(C)c3cccc4ccccc34)c(N)nc2cc1OC (stereo not given) | 23.9%
CCN(CC)C1Oc2cc3c(cc2C(c2cccc(OC)c2O)C1C)OCO3 (stereo not given) | 15.5%
C=CC(=O)Nc1cccc(Oc2ncnc3[nH]cc(-c4cnc5ccccc5c4)c23)c1 | 18.2%
CC(Oc1ccc(S(=O)(=O)N2CCCC2)cc1[N+](=O)[O-])C(=O)NC(C)c1ccccc1 (stereo not given) | 1.83%
COc1cc2c(OC(C)=O)c3c(c(-c4ccc5c(c4)OCO5)c2cc1OC)C(=O)OC3 | 34.7% (active)
Cc1cc(OCC(=O)NC2CC2)c2c(C)c(C)c(=O)oc2c1 | -21.9%
COc1ccc(CCNC(=O)CSC2=Nc3ccccc3C3=NC(C(C)C)C(=O)N23)cc1OC (stereo not given) | 0.61%
Cn1c(SCC(=O)Nc2ccc3nc(SCC(=O)NC4CC4)sc3c2)nnc1-c1ccccc1 | 2.96%
CC(O)(c1ccc(F)c(F)c1)c1nc(-c2ccc(S(C)(=O)=O)cc2)cs1 (stereo not given) | -2.47%
Cc1ccc(NC(=O)CSc2sc3c(O)cc(=O)[nH]c3c2C#N)c(F)c1 | -9.48%
COc1cc(-c2cc(C(=O)NCc3ccc(S(N)(=O)=O)cc3)c3ccccc3n2)cc(OC)c1OC | -26.4%
O=C(Cn1cc(COc2ccc(C(=O)c3ccccc3)cc2)nn1)c1ccc(O)cc1 | 59.6% (active)
COc1cc(NC(=O)c2ccc([N+](=O)[O-])o2)ccc1NC(=O)c1cccs1 | -9.17%
CC(C)Cn1c(N)c(C(=O)NCC2CCCO2)c2nc3ccccc3nc21 (stereo not given) | 1.28%
CC(=O)Nc1ccc(NC(=O)CSc2nc3nc(-c4cccs4)cc(C(F)(F)F)c3c(=O)[nH]2)cc1 | -4.54%

Structure (SMILES) | inhibition
O=[N+]([O-])c1ccc(N2CCCC2)nc1N1CCCC1 | -3.67%
CC(C)OC(=O)C(=O)NNc1ccccc1 | 11.9%
COc1cccc(-c2cnc3c(NC=O)cc(-c4ccc(S(C)(=O)=O)cc4)cn23)c1 | -0.78%
CCCCOCCCNc1ncnc2c1[nH]c1ccccc12 | 42.3% (active)
Cc1ccc(S(=O)(=O)Oc2ccccc2/C=N/NC(N)=S)cc1 | 47.2% (active)
O=C(CCl)Nc1cccn2ncnc12 | -31.4%
Cc1ccccc1C(=O)NC1CCN(CC(=O)Nc2ccc(Br)cc2)CC1 | 15.4%
CCN(CC)c1ccc(NC(=O)CSc2nnc(N)s2)cc1C | -4.26%
CN(C)c1nnnn1-c1cccc(Oc2ncc(C(F)(F)F)cc2Cl)c1 | -5.85%
COc1ccc(-c2oc(=O)c3cc(OC)c(OC)cc3c2C#CCCO)cc1 | -1.67%
Fc1ccc(Br)cc1SCCc1ccncc1 | -2.36%
O=C(CSc1ncnc2c1cnn2-c1ccccc1)Nc1ccc2c(c1)OCO2 | -7.58%
CSc1nc(SCC(=O)NCc2ccco2)c2c3c(sc2n1)COC(C)(C)C3 | 3.39%
CC(/C=C(\NC(=O)c1ccccc1)C(=O)N=Nc1c(O)[nH]c2ccc(C)cc12)=C\c1ccccc1 | 14.1%
Cc1cc(C)nc(SCC(=O)Nc2ccc(N3CCOCC3)c(Cl)c2)n1 | 35.7% (active)
Cc1cc(C)n(-c2nc(Nc3ccccc3C(F)(F)F)nc(-n3nc(C)cc3C)n2)n1 | -0.49%
O=C(NNc1c(F)c(F)cc(F)c1F)C1CCN(S(=O)(=O)c2ccccc2F)CC1 | 4.32%
N=c1sccn1CC(=O)Nc1ccc(S(N)(=O)=O)cc1 | -2.17%
Cc1ccc(C(O)(C(=O)NN(C(=O)c2ccccc2)c2ccccc2)c2ccc(C)cc2)cc1 | 12.3%
O=C(Nc1ccccc1Cl)c1ccc([N+](=O)[O-])o1 | -5.01%
